Experimental data: article PMC12820563, “FoxP3 forms a head-to-head dimer in vivo and stabilizes its multimerization on adjacent microsatellites”
The full ranking holds about 16,000 sequences; the median of “rpm ratio (pull-down/input)” is about 0.5, and the highest 2% start at about 5.5. Shown is part of a subset that was picked to be rich in the highest values.

Molecular target: T1, MBP-FoxP3dN (Mus musculus, UniProt Q99JB6 188-423)
T1 sequence: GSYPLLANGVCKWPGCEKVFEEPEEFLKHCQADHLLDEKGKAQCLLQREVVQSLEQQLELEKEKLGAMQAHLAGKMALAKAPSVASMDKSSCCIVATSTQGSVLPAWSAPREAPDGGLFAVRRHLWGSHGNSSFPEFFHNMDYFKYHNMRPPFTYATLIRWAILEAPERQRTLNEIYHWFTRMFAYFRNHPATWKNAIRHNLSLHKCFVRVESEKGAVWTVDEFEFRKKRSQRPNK
Assay: PD-seq (MBP pull-down with sequencing); 20 mM Tris-HCl pH 7.5, 100 mM NaCl, 1.5 mM MgCl2, 0.4 uM protein, 0.1 uM dsDNA library, 30 min, room temperature, amylose pull-down; high values mean tight binding
Details: protein: recombinant; tags: His6-MBP; chain copies: 2; dsDNA, one strand shown
Procedure, shortened: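 In Tris pH 7.5 buffer with NaCl and MgCl2, 0.4 µM His6-MBP-tagged mouse FoxP3 or FoxP1 fragment lacking the N-terminus, from E. coli, met 0.1 µM Klenow-filled double-stranded degenerate DNA library for 30 min at room temperature. Three washes on amylose resin followed capture of the complexes, then proteinase K release of DNA, PCR barcoding and Illumina sequencing. Binding is taken as pooled-replicate reads-per-million enrichment of pull-down relative to input.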

Sequence | binding signal
GATGATTGTTCTCCCAGCTGATGAATTTTGCTATTCGAGTAAACAAATTTTCCTAATCTTTCTGTTCAAGCGCCATCTAC | 5.16 RPM ratio (pull-down/input)
GATGATTGTTCTCCCAGCTGATGAATTATGTAATTCGAGTAAACAAATTTTCCTAATCTTTCTGTTCAAGCGCCATCTAC | 3.03 RPM ratio (pull-down/input)
GATGATTGTTCTCCCAGCTGATGAATTAAGGGCCTCGAGTAAACAAATTTTCCTAATCTTTCTGTTCAAGCGCCATCTAC | 0.451 RPM ratio (pull-down/input)
GATGATTGTTCTCCCAGCTGATGAATTCTAGCCTTCGAGTAAACAAATTTTCCTAATCTTTCTGTTCAAGCGCCATCTAC | 1.89 RPM ratio (pull-down/input)
GATGATTGTTCTCCCAGCTGATGAATTCCGCGCATCGAGTAAACAAATTTTCCTAATCTTTCTGTTCAAGCGCCATCTAC | 1.39 RPM ratio (pull-down/input)
GATGATTGTTCTCCCAGCTGATGAATTATTGTGTTCGAGTAAACAAATTTTCCTAATCTTTCTGTTCAAGCGCCATCTAC | 2.16 RPM ratio (pull-down/input)
GATGATTGTTCTCCCAGCTGATGAATTGAAGCATTCGAGTAAACAAATTTTCCTAATCTTTCTGTTCAAGCGCCATCTAC | 4.38 RPM ratio (pull-down/input)
GATGATTGTTCTCCCAGCTGATGAATTCTGGGGGTCGAGTAAACAAATTTTCCTAATCTTTCTGTTCAAGCGCCATCTAC | 0.456 RPM ratio (pull-down/input)
GATGATTGTTCTCCCAGCTGATGAATTATGCATTTCGAGTAAACAAATTTTCCTAATCTTTCTGTTCAAGCGCCATCTAC | 7.25 RPM ratio (pull-down/input)
GATGATTGTTCTCCCAGCTGATGAATTCACTCAATCGAGTAAACAAATTTTCCTAATCTTTCTGTTCAAGCGCCATCTAC | 0.294 RPM ratio (pull-down/input)
GATGATTGTTCTCCCAGCTGATGAATTTGGCTGTTCGAGTAAACAAATTTTCCTAATCTTTCTGTTCAAGCGCCATCTAC | 1.17 RPM ratio (pull-down/input)
GATGATTGTTCTCCCAGCTGATGAATTAACAGCCTCGAGTAAACAAATTTTCCTAATCTTTCTGTTCAAGCGCCATCTAC | 0.491 RPM ratio (pull-down/input)
GATGATTGTTCTCCCAGCTGATGAATTGGGAACTTCGAGTAAACAAATTTTCCTAATCTTTCTGTTCAAGCGCCATCTAC | 0.252 RPM ratio (pull-down/input)
GATGATTGTTCTCCCAGCTGATGAATTTGTGTATTCGAGTAAACAAATTTTCCTAATCTTTCTGTTCAAGCGCCATCTAC | 6.95 RPM ratio (pull-down/input)
GATGATTGTTCTCCCAGCTGATGAATTCGTGCCATCGAGTAAACAAATTTTCCTAATCTTTCTGTTCAAGCGCCATCTAC | 2.18 RPM ratio (pull-down/input)
GATGATTGTTCTCCCAGCTGATGAATTAAATTTCTCGAGTAAACAAATTTTCCTAATCTTTCTGTTCAAGCGCCATCTAC | 0.664 RPM ratio (pull-down/input)
GATGATTGTTCTCCCAGCTGATGAATTCGCCATTTCGAGTAAACAAATTTTCCTAATCTTTCTGTTCAAGCGCCATCTAC | 1.75 RPM ratio (pull-down/input)
GATGATTGTTCTCCCAGCTGATGAATTTGCTGACTCGAGTAAACAAATTTTCCTAATCTTTCTGTTCAAGCGCCATCTAC | 5.1 RPM ratio (pull-down/input)
GATGATTGTTCTCCCAGCTGATGAATTCTTAATCTCGAGTAAACAAATTTTCCTAATCTTTCTGTTCAAGCGCCATCTAC | 0.28 RPM ratio (pull-down/input)
GATGATTGTTCTCCCAGCTGATGAATTGTCCCTGTCGAGTAAACAAATTTTCCTAATCTTTCTGTTCAAGCGCCATCTAC | 0.319 RPM ratio (pull-down/input)
GATGATTGTTCTCCCAGCTGATGAATTGCGGGGGTCGAGTAAACAAATTTTCCTAATCTTTCTGTTCAAGCGCCATCTAC | 0.984 RPM ratio (pull-down/input)
GATGATTGTTCTCCCAGCTGATGAATTCTGTATATCGAGTAAACAAATTTTCCTAATCTTTCTGTTCAAGCGCCATCTAC | 5.72 RPM ratio (pull-down/input)
GATGATTGTTCTCCCAGCTGATGAATTGTTTACCTCGAGTAAACAAATTTTCCTAATCTTTCTGTTCAAGCGCCATCTAC | 7.12 RPM ratio (pull-down/input)
GATGATTGTTCTCCCAGCTGATGAATTGTTGTCTTCGAGTAAACAAATTTTCCTAATCTTTCTGTTCAAGCGCCATCTAC | 5.62 RPM ratio (pull-down/input)

Sequence | binding signal
GATGATTGTTCTCCCAGCTGATGAATTTTTGCGTTCGAGTAAACAAATTTTCCTAATCTTTCTGTTCAAGCGCCATCTAC | 2.04 RPM ratio (pull-down/input)
GATGATTGTTCTCCCAGCTGATGAATTGCTTCCCTCGAGTAAACAAATTTTCCTAATCTTTCTGTTCAAGCGCCATCTAC | 0.536 RPM ratio (pull-down/input)
GATGATTGTTCTCCCAGCTGATGAATTGTATGTGTCGAGTAAACAAATTTTCCTAATCTTTCTGTTCAAGCGCCATCTAC | 3.75 RPM ratio (pull-down/input)
GATGATTGTTCTCCCAGCTGATGAATTGCCCAAATCGAGTAAACAAATTTTCCTAATCTTTCTGTTCAAGCGCCATCTAC | 0.385 RPM ratio (pull-down/input)
GATGATTGTTCTCCCAGCTGATGAATTCTTTTATTCGAGTAAACAAATTTTCCTAATCTTTCTGTTCAAGCGCCATCTAC | 0.35 RPM ratio (pull-down/input)
GATGATTGTTCTCCCAGCTGATGAATTAGGCCTCTCGAGTAAACAAATTTTCCTAATCTTTCTGTTCAAGCGCCATCTAC | 5.5 RPM ratio (pull-down/input)
GATGATTGTTCTCCCAGCTGATGAATTTAGGCATTCGAGTAAACAAATTTTCCTAATCTTTCTGTTCAAGCGCCATCTAC | 5.38 RPM ratio (pull-down/input)
GATGATTGTTCTCCCAGCTGATGAATTATTTTAGTCGAGTAAACAAATTTTCCTAATCTTTCTGTTCAAGCGCCATCTAC | 0.414 RPM ratio (pull-down/input)
GATGATTGTTCTCCCAGCTGATGAATTTTTAGCATCGAGTAAACAAATTTTCCTAATCTTTCTGTTCAAGCGCCATCTAC | 0.918 RPM ratio (pull-down/input)
GATGATTGTTCTCCCAGCTGATGAATTTTGTTCGTCGAGTAAACAAATTTTCCTAATCTTTCTGTTCAAGCGCCATCTAC | 1.45 RPM ratio (pull-down/input)
GATGATTGTTCTCCCAGCTGATGAATTGTACTATTCGAGTAAACAAATTTTCCTAATCTTTCTGTTCAAGCGCCATCTAC | 0.669 RPM ratio (pull-down/input)
GATGATTGTTCTCCCAGCTGATGAATTCGTGCATTCGAGTAAACAAATTTTCCTAATCTTTCTGTTCAAGCGCCATCTAC | 6.29 RPM ratio (pull-down/input)
GATGATTGTTCTCCCAGCTGATGAATTCGCGGCATCGAGTAAACAAATTTTCCTAATCTTTCTGTTCAAGCGCCATCTAC | 0.76 RPM ratio (pull-down/input)
GATGATTGTTCTCCCAGCTGATGAATTTGTTTATTCGAGTAAACAAATTTTCCTAATCTTTCTGTTCAAGCGCCATCTAC | 7.73 RPM ratio (pull-down/input)
GATGATTGTTCTCCCAGCTGATGAATTTTAGTTATCGAGTAAACAAATTTTCCTAATCTTTCTGTTCAAGCGCCATCTAC | 1.33 RPM ratio (pull-down/input)
GATGATTGTTCTCCCAGCTGATGAATTGTATATATCGAGTAAACAAATTTTCCTAATCTTTCTGTTCAAGCGCCATCTAC | 3.21 RPM ratio (pull-down/input)
GATGATTGTTCTCCCAGCTGATGAATTCTGCAATTCGAGTAAACAAATTTTCCTAATCTTTCTGTTCAAGCGCCATCTAC | 4.83 RPM ratio (pull-down/input)
GATGATTGTTCTCCCAGCTGATGAATTTGTTTGATCGAGTAAACAAATTTTCCTAATCTTTCTGTTCAAGCGCCATCTAC | 5.99 RPM ratio (pull-down/input)
GATGATTGTTCTCCCAGCTGATGAATTATTCCATTCGAGTAAACAAATTTTCCTAATCTTTCTGTTCAAGCGCCATCTAC | 0.434 RPM ratio (pull-down/input)
GATGATTGTTCTCCCAGCTGATGAATTTTGTGTATCGAGTAAACAAATTTTCCTAATCTTTCTGTTCAAGCGCCATCTAC | 6.55 RPM ratio (pull-down/input)
GATGATTGTTCTCCCAGCTGATGAATTTGTATGTTCGAGTAAACAAATTTTCCTAATCTTTCTGTTCAAGCGCCATCTAC | 6.63 RPM ratio (pull-down/input)
GATGATTGTTCTCCCAGCTGATGAATTGAGGCCGTCGAGTAAACAAATTTTCCTAATCTTTCTGTTCAAGCGCCATCTAC | 0.905 RPM ratio (pull-down/input)
GATGATTGTTCTCCCAGCTGATGAATTGTGATTGTCGAGTAAACAAATTTTCCTAATCTTTCTGTTCAAGCGCCATCTAC | 4.91 RPM ratio (pull-down/input)
GATGATTGTTCTCCCAGCTGATGAATTAGAATAGTCGAGTAAACAAATTTTCCTAATCTTTCTGTTCAAGCGCCATCTAC | 0.342 RPM ratio (pull-down/input)
